Measurements taken from PubChem BioAssay (EPA / NIEHS).
Activity calls are given as the source filed them. The calls were made as follows: active = hit-call score of the fitted dose curve at least 0.9, where 1 is the maximum; inconclusive = response in the unintended direction; inactive = score below 0.9.

These compounds were tested against Estrogen receptor (Homo sapiens) (UniProt P03372) (assay: OT_ER_ERaERa_1440: Odyssey Thera (OT) 24-hour HEK293T Protein-Complementation Assay for Estrogen Receptor-alpha/-alpha Homodimer (AID 2283349);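 also: hits raise fluorescence above DMSO for agonists and antagonists alike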).
Chain of Estrogen receptor (Homo sapiens) (P03372 whole entry, looked up, the tested form may be a part): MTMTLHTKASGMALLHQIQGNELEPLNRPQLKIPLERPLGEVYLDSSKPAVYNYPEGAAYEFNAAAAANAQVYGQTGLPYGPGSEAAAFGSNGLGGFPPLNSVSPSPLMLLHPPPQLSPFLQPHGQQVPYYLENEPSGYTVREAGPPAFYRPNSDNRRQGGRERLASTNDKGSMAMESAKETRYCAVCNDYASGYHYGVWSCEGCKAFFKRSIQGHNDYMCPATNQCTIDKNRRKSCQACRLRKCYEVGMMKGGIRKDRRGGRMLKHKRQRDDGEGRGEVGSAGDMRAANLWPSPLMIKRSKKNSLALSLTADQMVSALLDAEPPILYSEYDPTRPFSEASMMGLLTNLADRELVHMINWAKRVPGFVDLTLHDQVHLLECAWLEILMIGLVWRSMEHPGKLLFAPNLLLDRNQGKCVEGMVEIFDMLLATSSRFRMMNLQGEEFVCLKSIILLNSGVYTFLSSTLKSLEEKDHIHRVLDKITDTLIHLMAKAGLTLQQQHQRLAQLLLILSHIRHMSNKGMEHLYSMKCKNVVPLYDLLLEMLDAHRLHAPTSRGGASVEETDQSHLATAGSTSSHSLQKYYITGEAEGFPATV
Procedure: OT_ER_ERaERa_1440 is a cell-based assay that uses HEK293T, a human kidney cell line, with measurements taken at 24 hours after chemical dosing in a 384-well plate.OT_ER_ERaERa_1440 is one of one assay component(s) measured or calculated from the OT_ER_ERaERa_1440 assay. It is designed to make measurements of protein fragment complementation, a form of binding reporter, as detected with fluorescence intensity signals by Protein-fragment Complementation technology.Data from the assay component OT_ER_ERaERa_1440 was analyzed into 1 assay endpoint. This assay endpoint, OT_ER_ERaERa_1440, was analyzed in the positive analysis fitting direction relative to DMSO as the negative control and baseline of activity. Using a type of binding reporter, measures of receptor for gain-of-signal activity can be used to understand the binding at the pathway-level as they relate to the gene ESR1. Furthermore, this assay endpoint can be referred to as a primary readout, because the performed assay has only produced 1 assay endpoint. To generalize the intended target to other relatable targets, this assay endpoint is annotated to the nuclear receptor intended target family, where the subfamily is steroidal.
Protein-fragment complementation assay, or PCA, is a method for the identification and quantification of protein-protein interactions. In the PCA, the proteins of interest ("bait" and "prey") are each covalently linked to fragments of a third protein (e.g. DHFR, which acts as a "reporter"). Interaction between the bait and the prey proteins brings the fragments of the reporter protein in close proximity to allow them to form a functional reporter protein whose activity can be measured. The OT ER alpha / ER alpha assay is a homodimer PCA of the ligand binding domain (amino acids 310-547) of human ER alpha stably expressed in HEK293T cells. […] Fluorescent signal in the basal state of the assay is very low and is primarily punctuate and cytoplasmic. Modulation of this assay is quantified as an increase in mean fluorescence intensity in the nucleus (for agonists) or in the nucleus and cytoplasm (antagonists) relative to vehicle controls, and can be quantified on a high content imaging device or a laser scanning cytometer. The latter instrument is favored for this assay because of the rapid mode of data acquisition, the ability to acquire data from the entire cell population in a well (as opposed to a fraction of the well on the high content devices) and the larger dynamic range typically achieved with this instrument. To assess sensitivity of the ER alpha/ER alpha LBD assay to ligand, cells were treated with the ER agonist 17 beta-estradiol (E2) in 10-point concentration- response format for 24 hours and monitored response on a laser scanning plate cytometer (Acumen eX3; TTP Lab Tech).
With O=C(OCc1ccccc1)c1ccccc1O the outcome was “inactive”.
With CCCCCCCCOC(=O)c1ccc(O)cc1 the AC50 was 32.8 µM (active).
In the case of c1coc(CNc2ncnc3nc[nH]c23)c1, the outcome is reported as “inactive”.
CC(C)C(=O)c1ccccc1 was tested, and the outcome was “inactive”.
In the case of [O-]/[N+](=N\O)c1ccccc1, the outcome is reported as “inactive”.
For CC(C)(C)C1CCC(O)CC1 (stereo not given), the outcome was “inactive”.
CNC(=C[N+](=O)[O-])NCCSCc1ccc(CN(C)C)o1 was tested, and the outcome was “inactive”.
OC[C@H]1O[C@@H](O[C@H]2[C@H](O)[C@@H](O)[C@H](O)O[C@@H]2CO)[C@H](O)[C@@H](O)[C@H]1O was tested, and the outcome was “inactive”.
In the case of Cc1cccc(O)c1, the outcome is reported as “inactive”.
COc1ccc(OC)cc1 was tested, and the outcome was “inactive”.
For CCCCCCOc1ccc(O)cc1, the AC50 was 13.6 µM (active).
For CC(=O)OC(C)(C)C1CC=C(C)CC1 (stereo not given), the outcome was “inactive”.
In the case of COC(=O)c1ccc(C(=O)OC)cc1, the outcome is reported as “inactive”.
In the case of C=C(C)C(=O)OCCC(C)OC(=O)C(=C)C (stereo not given), the outcome is reported as “inactive”.
In the case of O=Cc1ccccc1O, the AC50 is reported as 92 µM (active).
For CC(=O)C1=C(C)[C@@H]2C[C@@]3(C1)[C@H](C)CC[C@H]3C2(C)C, the AC50 was 72.1 µM (active).
With CCCCCCCC(=O)N(C)C the outcome was “inactive”.
In the case of c1ccc2scnc2c1, the outcome is reported as “inactive”.
CCCCC(CC)COCCO (stereo not given) was tested, and the outcome was “inactive”.
With CC(=O)OC(C)(C)C the outcome was “inactive”.
With CC(C)(CO)CO the outcome was “inactive”.
For COc1ccccc1O, the outcome was “inactive”.
With CCCCOCCOCCO the outcome was “inactive”.
With CCC(C)COC(=O)CC(C)C (stereo not given) the outcome was “inactive”.
For C1CCCNCC1, the outcome was “inactive”.
For CCCCCC1CCC(=O)O1 (stereo not given), the outcome was “inactive”.
With CC(=O)Oc1c(C)c(C)c2c(c1C)CC[C@@](C)(CCC[C@H](C)CCC[C@H](C)CCCC(C)C)O2 the outcome was “inactive”.
For CCC(C)(CCCC(C)C)OC(C)=O (stereo not given), the outcome was “inactive”.
For CC(C)(C)c1ccc(S)cc1, the outcome was “inactive”.
For O=S(=O)(O)c1cc(S(=O)(=O)O)c2c(N=Nc3ccccc3)c(O)ccc2c1, the outcome was “inactive”.
With CC(=O)Nc1cc(S(=O)(=O)O)cc2cc(S(=O)(=O)O)c(N=Nc3ccccc3)c(O)c12 the outcome was “inactive”.
With COc1cc(OC)c2ccc(=O)oc2c1 the outcome was “inactive”.
In the case of CCC(C)(C)C1CCC(OC)CC1 (stereo not given), the outcome is reported as “inactive”.
CCCC(O)C(CC)CO (stereo not given) was tested, and the outcome was “inactive”.
CCCCCCCCOS(=O)(=O)O was tested, and the outcome was “inactive”.
For CCCc1ccc(N)cc1, the outcome was “inactive”.
In the case of CCC(C)(C)C1CCC(=O)CC1, the outcome is reported as “inactive”.
For CN(C)C, the outcome was “inactive”.
For CC(=O)C1C(=O)C=C(C)OC1=O (stereo not given), the outcome was “inactive”.
With CCO[Si](CC)(OCC)OCC the outcome was “inactive”.
